From ChEMBL document CHEMBL1157539, “Thousands of chemical starting points for antimalarial lead identification” (Nature, 2010)

These compounds were tested on Plasmodium falciparum (assay: GSK_TCMDC: Inhibition of Plasmodium falciparum Dd2 in whole red blood cells, using parasite LDH activity as an index of growth. Test compounds present at 2uM).
Assay type: functional

Compound	Inhibition [%]
N#Cc1ccc(C(=O)NC2CCN(CCCCCNC(=O)/C=C/c3ccc(Cl)c(Cl)c3)CC2)cc1	1
Cc1cccc2nc(-c3cccc(-c4ccc(NC(=O)c5ccncc5)cc4)c3)[nH]c12	74
COc1cccc(CNC[C@@H](O)[C@H](Cc2ccccc2)NC(=O)c2cc(C(C)C)cc(N3CCCC3=O)c2)c1	61
CC1CCCCC1N(C)C1CCN(CCCNC(=O)C=Cc2ccc(Cl)cc2Cl)CC1 (centres undefined)	59
Nc1ccc(-c2nc3cc(Oc4ccc5[nH]c(-c6ccc(N)cc6)nc5c4)ccc3[nH]2)cc1	99
CCCCOc1ccc(-c2nc3ccccc3[nH]2)cc1	82
Br.CC1(C)NC(N)=NC(=N)N1OCCCOc1cc(Cl)cc(Cl)c1	97
O=C(NCCc1ccccc1F)c1cc(Br)cc(N2CCN(c3ccncc3)CC2)c1.O=C(O)C(F)(F)F	67
CCNc1cc(C)nc(Nc2ccc(NC(=O)c3ccc(OC)c(OC)c3)cc2)n1	65
Cc1noc(-c2ccc3c(c2)CCN(CCC2CCC(NC(=O)/C=C/c4ccc(F)cc4)CC2)CC3)n1.Cl (centres undefined)	39
CCNc1cc(C(=O)N[C@@H](Cc2ccccc2)[C@H](O)CNC2C3CC4CC(C3)CC2C4)cc(N2CCCCS2(=O)=O)c1.Cl (some centres undefined)	96
COc1cc2nc(NCCc3ccccc3)nc(NCCc3ccccc3)c2cc1OC	100
CCN1CCN(c2cc(C)c3cc(NC(=O)c4cccc(C(F)(F)F)c4)ccc3n2)CC1	85
Clc1ccc2c(Cl)c(CNCCCNc3nc4ccccc4[nH]3)[nH]c2c1	7
